PubChem BioAssay AID1745853 (National Center for Advancing Translational Sciences (NCATS), 2022)
Screen size: about 25,000 compounds; about 970 (3.9%) were called active. Not shown: some 8% with an inconclusive outcome. This is one part of a sample in which actives are shown more often than they occur. The rule behind the calls is not given here.

Columns and labels:
Test in all cases: Primary Screen for Target Class Profiling of Small Molecule Inhibitors of Methyltransferases
[1] = biological target: Catechol O-methyltransferase (Homo sapiens) (UniProt P21964); conditions: purified enzyme, MTase-Glo SAH luminescence; activity change, negative = inhibition: at 40 µM, stronger effect = lower value; outcome: 40 uM
Outline: (§1)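 Each enzyme was assayed with SAM and its substrate. SAH formation detected by MTase-Glo luminescence; single-point 40 uM screen[…].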

[2] = biological target: Glycine N-methyltransferase (Homo sapiens) (UniProt Q14749); conditions: purified enzyme, MTase-Glo SAH luminescence; measured here: GNMT inhibition; at 40 µM; stronger effect = lower value
Outline: as §1

[3] = biological target: Guanidinoacetate N-methyltransferase (Homo sapiens) (UniProt Q14353); conditions: purified enzyme, MTase-Glo SAH luminescence; measured here: GAMT inhibition; at 40 µM; stronger effect = lower value
Outline: as §1

[4] = biological target: Histamine N-methyltransferase (Homo sapiens) (UniProt P50135); conditions: purified enzyme, MTase-Glo SAH luminescence; measured here: HNMT inhibition; at 40 µM; stronger effect = lower value
Outline: as §1

[5] = biological target: Nicotinamide N-methyltransferase (Homo sapiens) (UniProt P40261); conditions: purified enzyme, MTase-Glo SAH luminescence; measured here: NNMT inhibition; at 40 µM; stronger effect = lower value
Outline: as §1

[6] = biological target: Phenylethanolamine N-methyltransferase (Homo sapiens) (UniProt P11086); conditions: purified enzyme, MTase-Glo SAH luminescence; measured here: PNMT inhibition; at 40 µM; stronger effect = lower value
Outline: as §1
% is set by controls: 0 for no effect and ±100 for the full control effect.

Sequence of Glycine N-methyltransferase (Homo sapiens) (Q14749 whole entry, looked up): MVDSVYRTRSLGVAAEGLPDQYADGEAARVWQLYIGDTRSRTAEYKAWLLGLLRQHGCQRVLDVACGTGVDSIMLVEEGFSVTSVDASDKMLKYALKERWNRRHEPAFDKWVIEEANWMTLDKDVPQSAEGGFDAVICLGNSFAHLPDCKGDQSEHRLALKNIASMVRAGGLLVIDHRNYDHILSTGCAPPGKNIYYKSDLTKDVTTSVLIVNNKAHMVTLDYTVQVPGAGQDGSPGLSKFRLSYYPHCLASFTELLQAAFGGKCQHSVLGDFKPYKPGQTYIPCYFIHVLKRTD
Sequence of Nicotinamide N-methyltransferase (Homo sapiens) (P40261 whole entry, looked up): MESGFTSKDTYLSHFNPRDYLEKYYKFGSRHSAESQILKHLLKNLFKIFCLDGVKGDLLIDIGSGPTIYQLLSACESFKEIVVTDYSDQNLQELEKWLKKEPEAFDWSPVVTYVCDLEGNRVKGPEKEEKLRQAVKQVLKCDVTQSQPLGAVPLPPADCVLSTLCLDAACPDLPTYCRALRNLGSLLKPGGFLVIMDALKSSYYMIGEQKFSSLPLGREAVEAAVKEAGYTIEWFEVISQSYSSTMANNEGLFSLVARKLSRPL
Sequence of Catechol O-methyltransferase (Homo sapiens) (P21964 whole entry, looked up): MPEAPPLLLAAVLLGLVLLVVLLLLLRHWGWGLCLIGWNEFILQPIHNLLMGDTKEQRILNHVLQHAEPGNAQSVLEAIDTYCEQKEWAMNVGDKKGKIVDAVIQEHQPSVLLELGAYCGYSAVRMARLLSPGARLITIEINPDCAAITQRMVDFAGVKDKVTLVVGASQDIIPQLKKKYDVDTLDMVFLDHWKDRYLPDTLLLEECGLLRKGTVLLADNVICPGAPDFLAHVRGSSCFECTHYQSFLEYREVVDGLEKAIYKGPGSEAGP
Sequence of Phenylethanolamine N-methyltransferase (Homo sapiens) (P11086 whole entry, looked up): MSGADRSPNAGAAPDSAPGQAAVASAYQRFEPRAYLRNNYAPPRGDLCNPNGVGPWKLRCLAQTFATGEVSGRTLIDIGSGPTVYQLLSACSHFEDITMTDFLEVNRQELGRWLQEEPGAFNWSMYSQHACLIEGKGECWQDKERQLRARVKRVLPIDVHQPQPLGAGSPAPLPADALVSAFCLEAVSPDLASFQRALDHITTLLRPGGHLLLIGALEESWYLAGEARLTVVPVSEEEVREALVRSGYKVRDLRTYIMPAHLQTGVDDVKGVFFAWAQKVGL
Sequence of Histamine N-methyltransferase (Homo sapiens) (P50135 whole entry, looked up): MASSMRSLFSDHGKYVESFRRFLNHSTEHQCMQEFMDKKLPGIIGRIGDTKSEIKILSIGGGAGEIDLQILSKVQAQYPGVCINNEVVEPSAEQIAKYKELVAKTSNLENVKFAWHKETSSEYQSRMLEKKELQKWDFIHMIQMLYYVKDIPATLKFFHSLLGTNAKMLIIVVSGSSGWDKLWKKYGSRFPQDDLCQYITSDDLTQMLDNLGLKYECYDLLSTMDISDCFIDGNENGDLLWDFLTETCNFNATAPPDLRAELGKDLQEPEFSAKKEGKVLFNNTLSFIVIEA

| SMILES | activity change, negative = inhibition [1] | activity change, negative = inhibition [2] | activity change, negative = inhibition [3] | activity change, negative = inhibition [4] | activity change, negative = inhibition [5] | activity change, negative = inhibition [6] | outcome [1] |
| --- | --- | --- | --- | --- | --- | --- | --- |
| O=C(O)CC1CCC(c2ccc(-c3ccc(Nc4ccc(C(F)(F)F)nc4)cn3)cc2)CC1 (stereo not drawn) | 17.9% (active) | -52.1% | -12.8% | 1.31% | -35.3% | -4.28% |  |
| COc1ccccc1NC(=O)CSc1nnc2[nH]c(=O)c(C(C)(C)C)nn12 | 9.13% (inactive) | 7.62% | 0% | 5.75% | -0.804% | -8.39% |  |
| COC(=O)c1ncn2c1C(=O)N(Cc1ccc(OC)cc1)C(C)(C(=O)NCc1ccccc1)C2 (stereo not drawn) | -12.8% (inactive) | -10.1% | -0.727% | -7.43% | -6.98% | -9.09% |  |
| COc1ccc(-c2nc3ccncc3[nH]2)cc1 | -149% (active) | -99.2% | -103% | -91.6% | -110% | -145% |  |
| COc1ccc(C(=O)N2CCC3(CC2)CCC(O)(CN(C)C)CC3)cc1OC | 2.82% (inactive) | -0.206% | -1.89% | -18.9% | -5.54% | -1.06% |  |
| COc1c2c(c(C)c3c1C(=O)OC3)OC1(C)CC(O)C34OC(O)(CCC3(C)C1C2)OC4(C)C (stereo not drawn) | -2.85% (inactive) | -1.14% | -7.45% | -0.188% | -20.3% | -0.001% |  |
| CC1(C)CC[C@]2(C(=O)O[C@@H]3O[C@H](CO)[C@@H](O)[C@H](O)[C@H]3O)CC[C@]3(C)C(=CCC4[C@@]5(C)CC[C@H](O[C@@H]6O[C@H](C(=O)O)[C@@H](O)[C@H](O)[C@H]6OC6OC(CO)C(O)C(O)C6O)C(C)(C)C5CC[C@]43C)[C@@H]2C1 (stereo partly drawn) | -21.1% (inactive) | 2.46% | 8.94% | 8.45% | -9.17% | 7.25% |  |
| COc1ccc(CN2C(=O)c3cc4sccc4n3CC2(C)C(=O)NC2CCCCC2)cc1 (stereo not drawn) | -1.71% (inactive) | -4.01% | 4.64% | 0.743% | 0.231% | -2.93% |  |
| COC(=O)C(C)C1CCC2(C)C(=O)C=CC(C)(O)C2C1O (stereo not drawn) | -21.2% (inactive) | 0.317% | 3.5% | 4.59% | -8.83% | 5.47% |  |
| COCC(=O)Nc1ncncc1-c1noc([C@@H]2CCCN2Cc2cc(OC)c(OC)c(OC)c2)n1 | -16.9% (inactive) | -9.35% | -8.08% | -8.93% | -16.4% | -12.8% |  |
| CCOc1ccc(CNC(=O)c2cc3n(n2)CC(C)(C(=O)NCc2ccc(F)cc2)N(C)C3=O)cc1OC (stereo not drawn) | 1.84% (inactive) | 2.33% | -5.76% | -2.91% | 3.94% | 6.92% |  |
| CC1CCN(S(=O)(=O)c2ccc3c(ccn3CCC(=O)N3CCN(c4ccccn4)CC3)c2)CC1 | -2.75% (inactive) | -6.24% | -4.09% | -2.6% | -7.95% | -2.86% |  |
| COC[C@H]1NC(=O)CC[C@H]1C(=O)N1CCN(c2cccc(C)c2)CC1 | -9.6% (inactive) | -5.9% | -7.51% | -3.65% | -13.6% | -21.5% |  |
| CC(C)c1nccn1CCCNc1nc(-c2ccncc2)nc2c1cnn2C | -44.5% (active) | -59.1% | -50.1% | -86% | -53% | -25.5% |  |
| Cc1cc2c(cc3n2CC(C)(C(=O)NC2CCCCCC2)N(Cc2cccs2)C3=O)o1 (stereo not drawn) | -1.18% (inactive) | -9.3% | 4.66% | -6.23% | -21% | -2.94% |  |
| COc1ccc(CCN2C(=O)c3ccc(-c4ccco4)n3CC2(C)C(=O)NCc2ccc(Cl)cc2)cc1OC (stereo not drawn) | 0.852% (inactive) | -6.96% | 1.72% | 2.32% | -28.2% | -1.05% |  |
| CC1(C(=O)NC2CCCCC2)Cn2c(ccc2-c2ccccc2)C(=O)N1CCC1=CCCCC1 (stereo not drawn) | 6.36% (inactive) | 9.19% | 0.753% | 8.84% | 8.48% | 6.08% |  |
| Cc1cccc(CSc2nnc3n(CC(C)C)c(=O)c4ccccc4n23)c1 | 2.1% (inactive) | -7.23% | 0.416% | 3.69% | -10.9% | 4.42% |  |
| O=C1Nc2ccc(O)cc2O[C@H]1O[C@@H]1O[C@H](CO)[C@@H](O)[C@H](O)[C@H]1O | 2.34% (inactive) | 1.1% | 7.9% | 2.99% | -5.97% | 2.07% |  |
| COc1cc2ncnc(Nc3cccc(Cl)c3F)c2cc1OC(=O)N1CCN(C)C[C@H]1C | -20.9% (inactive) | -14.7% | 0.224% | -20.1% | -5.9% | -15.1% |  |
| COc1cccc(-c2ccc(C(=O)NCCN[S+](=O)([O-])c3cccs3)cc2)c1 | 1.95% (inactive) | -8.51% | -1.67% | -4.59% | -5.98% | -13% |  |
| COCCCn1c(=O)[nH]c2cccnc21 | -9.36% (inactive) | -5.17% | -6.2% | -1.12% | -14.7% | 9.39% |  |
| O=C(N[C@@H]1CN(C2CCOCC2)CC[C@@H]1CO)c1ccccc1 | -14.8% (inactive) | -7.11% | -12.7% | -6.52% | -17.2% | -14.2% |  |
| O=C(C1CCCC1)N1CCCC(c2noc(COc3ccccc3)n2)C1 (stereo not drawn) | -7.8% (inactive) | -8.83% | -9.57% | -5.83% | -18.3% | -10.2% |  |
| CN1CCCC1Cc1c[nH]c2ccc(CCS(=O)(=O)c3ccccc3)cc12 (stereo not drawn) |  | -2.16% |  | -89.9% |  |  | active |
| Nc1ccc2c3c(cccc13)C(=O)NC2=O | -69.4% (active) | -41.1% | -13% | -8.7% | -18.3% | -8.01% |  |
